Values joined by “and” are separate entries in the source; they are usually repeats but may differ in a detail not shown here. Identical values can stand only once. Among all 5,500 compounds or so, about 2,000 (36%) were called active. Inconclusive results (about 18%) are left out. Rule as the data show it: active = normalized growth mostly below about 0.91 (no sharp cut-off); inconclusive = no clear call, values can overlap the other calls; inactive = mostly above about 0.92. The list shows a part of the results.
Experiment: chemical genetic growth profiling, strain panel (AID 1159580);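 also: tested at 20 µM; growth read once vehicle control cultures reached saturation at 30 °C; 1 = growth at the plate median or of vehicle wells; lower values mean less growth of the strain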
Settings: S. cerevisiae deletion strains, growth OD

Measured: normalized growth

C[C@@H]1CC[C@H]2[C@@H](C)C(=O)O[C@@H]3O[C@@]4(C)CC[C@@H]1[C@]32OO4
inactive: locus YAL013W, strain DEP1, hits give low values 0.924 | locus YBR021W, strain FUR4, hits give low values 0.948 | locus YBR229C, strain ROT2, hits give low values 0.942 | locus YDL005C, strain med2, hits give low values 0.967 | locus YDL040C, strain nat1, hits give low values 0.949 | locus YDL074C, strain BRE1, hits give low values 0.83 | locus YDL101C, strain DUN1, hits give low values 0.913 | locus YDR001C, strain nth1, hits give low values 0.932 | locus YDR195W, strain ref2 0.956 | locus YDR334W, strain swr1, hits give low values 0.917 | locus YER110C, hits give low values 0.932 | locus YER111C, strain swi4, hits give low values 0.93 | locus YGL078C, strain dbp3, hits give low values 0.939 | locus YGL167C, strain pmr1, hits give low values 0.973 | locus YGL173C, strain kem1, hits give low values 0.907 | locus YGL227W, strain vid30, hits give low values 0.95 | locus YGR252W, strain gcn5, hits give low values 0.854 | locus YHR094C, strain hxt1, hits give low values 0.94 | locus YIL073C, strain SPO22, hits give low values 0.741 | locus YJL154C, strain vps35, hits give low values 0.928 | locus YJR043C, strain POL32, hits give low values 0.867
active: locus YAL021C, strain ccr4, hits give low values 0.741 | locus YAL026C, strain drs2, hits give low values 0.824 | locus YAL030W, strain snc1, hits give low values 0.89 | locus YBL061C, strain skt5, hits give low values 0.903 | locus YBR009C, strain hhf1, hits give low values 0.788 | locus YBR023C, strain chs3, hits give low values 0.906 | locus YBR171W, strain sec66, hits give low values 0.889 | locus YBR231C, strain swc5, hits give low values 0.713 | locus YBR279W, strain paf1, hits give low values 0.864 | locus YCL011C, strain gbp2, hits give low values 0.869 | locus YCL016C, strain dcc1, hits give low values 0.837 | locus YCL029C, strain bik1, hits give low values 0.887 | locus YCL069W, strain vba3, hits give low values 0.924 | locus YCR088W, strain abp1, hits give low values 0.921 | locus YDL035C, strain GPR1, hits give low values 0.825 | locus YDL134C, strain PPH21, hits give low values 0.818 | locus YDL185W, strain tfp1, hits give low values 0.875 | locus YDL192W, strain arf1, hits give low values 0.867 | locus YDR069C, strain doa4, hits give low values 0.872 | locus YDR101C, strain arx1, hits give low values 0.887 | locus YDR137W, strain rgp1, hits give low values 0.388 | locus YDR150W, strain NUM1, hits give low values 0.899 | locus YDR159W, strain sac3, hits give low values 0.595 | locus YDR162C, strain NBP2, hits give low values 0.817 | locus YDR297W, strain sur2, hits give low values 0.893 | locus YDR318W, strain mcm21, hits give low values 0.841 | locus YDR335W, strain msn5, hits give low values 0.853 | locus YDR388W, hits give low values 0.868 | locus YDR392W, strain spt3, hits give low values 0.374 | locus YDR502C, strain sam2, hits give low values 0.815 | locus YEL003W, strain gim4, hits give low values 0.808 | locus YEL037C, strain rad23, hits give low values 0.915 | locus YEL061C, strain CIN8 (second series), hits give low values 0.889 | locus YEL061C, strain CIN8, hits give low values 0.891 | locus YER015W, strain faa2, hits give low values 0.761 | locus YER016W, strain bim1, hits give low values 0.904 | locus YER155C, strain BEM2 (second series), hits give low values 0.655 | locus YER155C, strain BEM2, hits give low values 0.922 | locus YER167W, strain BCK2, hits give low values 0.784 | locus YFR010W, strain ubp6, hits give low values 0.841 | locus YGL086W, strain mad1, hits give low values 0.827 | locus YGL240W, strain doc1, hits give low values 0.757 | locus YGL248W, strain PDE1, hits give low values 0.818 | locus YGL253W, strain hxk2, hits give low values 0.707 | locus YGR078C, strain PAC10, hits give low values 0.789 | locus YGR135W, strain pre9, hits give low values 0.858 | locus YHR013C, strain ard1, hits give low values 0.781 | locus YHR027C, strain rpn1, hits give low values 0.781 | locus YHR030C, strain SLT2, hits give low values 0.837 and 0.62 | locus YHR079C, strain IRE1 (second series), hits give low values 0.89 | locus YHR079C, strain IRE1, hits give low values 0.654 | locus YHR129C, strain ARP1, hits give low values 0.89 | locus YHR142W, strain chs7, hits give low values 0.856 | locus YHR200W, strain rpn10, hits give low values 0.851 | locus YIL066C, strain RNR3, hits give low values 0.805 | locus YIL125W, strain kgd1, hits give low values 0.893 | locus YIR030C, strain dcg1, hits give low values 0.918 | locus YJL092W, strain hpr5, hits give low values 0.859 | locus YJL095W, strain BCK1 (second series), hits give low values 0.798 | locus YJL095W, strain BCK1, hits give low values 0.625 and 0.71 | locus YJL115W, strain asf1, hits give low values 0.861 | locus YJL129C, strain trk1, hits give low values 0.703 | locus YJL134W, strain LCB3, hits give low values 0.927 | locus YJL164C, strain tpk1, hits give low values 0.871 | locus YJL166W, strain qcr8, hits give low values 0.813 | locus YJL168C, strain set2, hits give low values 0.915 | locus YJL187C, strain SWE1 (second series), hits give low values 0.843 | locus YJR066W, strain TOR1, hits give low values 0.738 | locus YJR075W, strain HOC1, hits give low values 0.79

Reference: PubChem BioAssay AID1159580 (chemical genetic matrix, 2015)
